This is a sample that favours compounds with a hit; in the whole collection about 3.6% have one here.
Pf apPOL block: Pf-apPOL DNA polymerase inhibition; Recombinant Pf-apPOL, molecular beacon fluorescence, 1.5 h; inhibition, % at 10 µM; 210,000 tested, 0.25% active
mHTT-CaM PPI inh: disrupts binding of mutant huntingtin to calmodulin. AID 1671202. inhibition, % at 15 µM. P42858. 190,000 tested, 3.6% active. AlphaScreen His-mHTT/GST-CaM binding, luminescence
Numbers stand for hits; 0 = inactive; - = not tested or not shown; + = active, no number; ! = repeats disagree. Cut-off read from the data, not from the text of the source: active = inhibition above about 50%; inactive = the rest.

SMILES	Pf apPOL block	mHTT-CaM PPI inh
COc1cc2c(cc1OC)C(C(=O)O)C(c1cccc(Br)c1)N(C)C2=O (stereo not given)	0	0
O=C(CN1N=C(c2ccc(Cl)cc2)CCC1=O)NCCC1=CCCCC1	0	0
Cc1nn(S(=O)(=O)c2ccccc2[N+](=O)[O-])c(C)c1Sc1ccccc1	0	0
O=C(Nc1ccc2c(c1)OCO2)C(=O)NC(c1ccccc1)c1ccccc1	0	0
Oc1c(C(Nc2cccc(Cl)c2)c2ccccn2)ccc2cccnc12 (stereo not given)	0	100
COc1ccc(N2C[C@H](C)[C@@H](CC(=O)Nc3ccc(Br)cc3)C2=O)cc1	0	0
Cc1ccc(C)c(C2=NN(C(=O)CN3CCOCC3)C(c3ccc(Cl)cc3)C2)c1 (stereo not given)	0	0
COc1ccc(-c2csc(/C(C#N)=C/c3ccc(OC)o3)n2)cc1	0	69.0
CCOC(=O)c1sc(NC(=O)c2cc(Cl)sc2Cl)c(C#N)c1C	0	0
COc1ccc(CN2CCc3nc(SCc4ccc(F)cc4)[nH]c(=O)c3C2)cc1	0	0
CC(C)CCN1CCCC(c2nc(-c3cnccn3)n[nH]2)C1 (stereo not given)	0	0
CCCCN(C)CCCNC(=O)CC(C(=O)N1CCc2ccccc21)n1ccnc1 (stereo not given)	0	0
C=C1CCN([C@@H](CC(C)C)C(=O)O)S(=O)(=O)c2ccccc21	0	0
COc1ccc(-c2cc(C(=O)N(C)CC(C)C)no2)cc1	0	0
O=S(=O)(c1ccc2nncn2c1)N(Cc1cc(F)cc(F)c1)c1ccc(F)cc1	0	0
COc1ccc(-c2ccc(C=O)o2)c([N+](=O)[O-])c1	0	0
O=C(NC(Nc1ccccc1)C(Cl)(Cl)Cl)c1cccc(Cl)c1 (stereo not given)	0	0
N#CSC(CS(=O)(=O)c1ccc([N+](=O)[O-])cc1)c1ccccc1 (stereo not given)	0	62
O=C(Oc1ccc2ccccc2c1I)c1ccc(Cl)c(Cl)c1	0	-
COc1cc(/C=C(\C#N)c2nc(-c3ccccc3)cs2)ccc1O	0	97.0
COc1ccc2c(c1)-c1c(ssc1=S)C(C)(C)N2	-	88
CS(=O)(=O)N1CCC(C(=O)Nc2sccc2C#N)CC1	0	0
CN(C)c1ccc(/C=N/NC(=S)N/N=C/c2ccc(N(C)C)cc2)cc1	-	+
Cc1cc(=O)oc2c3c(ccc12)OCN(c1ccc(Cl)cc1)C3	0	0
N#Cc1c(N)nc(SCC(=O)c2ccc(O)c(O)c2)c(C#N)c1-c1ccc(O)cc1	0	0
SMILES	Pf apPOL block	mHTT-CaM PPI inh
CC(C)n1cc(C2=CCN(C(=O)Nc3ccc4c(c3)OCCO4)CC2)c2cccnc21	0	60.9
COc1ccc(N=C2C(=O)Nc3cc(Br)c(C)cc32)cc1	0	66.0
Cc1[nH]c2ccccc2c1C(Nc1cccc(C(F)(F)F)c1)c1cccnc1 (stereo not given)	0	0
COc1ccccc1[C@H]1C(c2cccc(C)c2)=NN(c2ccccc2)[C@@H]1CO	0	86
CCOC(=O)N1CCc2c(sc(NC(=O)c3cc(C)on3)c2C(=O)OC)C1	0	0
Cc1ccccc1OCCCCN(C)C	0	0
Cc1cc(C)cc(C(=O)N2CCC(n3c(-c4ccco4)nc4cccnc43)C2)c1 (stereo not given)	0	0
CCCCn1c(=N)n(CC(O)COc2ccc(Cl)cc2)c2ccccc21 (stereo not given)	0	0
Fc1cccc(Cl)c1-c1nnc2cccc(Cl)n12	0	0
CCN(CC)CC#CC1(O)CCCCC1	0	0
COc1ccc(NC(=O)CCS(=O)(=O)c2ccc(F)cc2)c([N+](=O)[O-])c1	0	0
OC[C@@H]1[C@@H](c2ccc(Cl)cc2)C(c2ccccc2)=NN1c1ccccc1	0	86
Cc1c(N=c2scc(-c3ccc(Cl)cc3)n2Cc2ccco2)c(=O)n(-c2ccccc2)n1C	0	60.0
CN(C)CCN(Cc1ccccc1)Cc1cccc(Cl)c1	0	0
Cc1cc(C)cc(-n2ccnc(NC(=O)c3ccccn3)c2=O)c1	0	73.5
Cc1[nH]nc2nc(SCC(=O)NCc3ccco3)n(-c3cccc(Cl)c3)c(=N)c12	0	50.0
C[C@]12CC3(N)CC(C(=O)O)(C1)C[C@@](C)(C3)C2	-	0
Cc1cc(C)cc(S(=O)(=O)N2CCCC(C)(C(=O)NCc3ccccc3)C2)c1 (stereo not given)	0	0
COc1ccc(-n2c(C)ccc2C)cc1Cl	0	62
CCOc1cc(C2c3sc(=O)[nH]c3SC3C4CCC(C4)C23)ccc1O (stereo not given)	0	100.3
O=C(NCc1ccccn1)c1cc(-c2ccc(Br)s2)nc2ccccc12	0	0
O=S(=O)(O)CCc1cc[n+](CC[n+]2ccccc2)cc1	-	0
COc1ccc(-n2nc3c(c2NC(=O)/C=C/c2ccco2)CSC3)cc1	0	77.0
CCOC(=O)N1CCC(NC(=O)CCc2sc(C)nc2-c2cccs2)CC1	0	0
c1cc(N2CCCC2)ccn1	-	0
SMILES	Pf apPOL block	mHTT-CaM PPI inh
CC(C(=O)Nc1cnc(-c2cccnc2)nc1)c1ccccc1 (stereo not given)	0	0
N#Cc1ccc([N+](=O)[O-])s1	0	-
Cc1cc(C)c([N+](=O)[O-])c(C)c1C1C(C#N)=C(N)SC(N)=C1C#N	0	65
O=C(C1CC1)N1CCc2sc(S(=O)(=O)Nc3ccc(F)cc3)cc2C1	0	0
Cc1ccc(C2CC(c3cccs3)n3ncnc3N2)cc1 (stereo not given)	0	0
COc1ccc(OC)c(NC(=O)c2c(NCc3ccc(OC)c(OC)c3)sc3c2CCC3)c1	0	52.0
Clc1ccccc1N1CCN(c2nc(N3CCOCC3)c3n[nH]nc3n2)CC1	0	0
Cc1cc(NC(=O)CSc2nc3ccccc3c(=O)n2Cc2ccco2)n[nH]1	0	0
COc1ccc(CCNC(=O)C(=O)Nc2ccc([N+](=O)[O-])cc2C)cc1OC	0	0
O=C1CCCC2=C1C(c1ccc(Br)cc1)n1nc(-c3ccco3)nc1N2 (stereo not given)	0	84
COc1cccc(C(=O)N2CCc3cc(OC)c(OC)cc3C2C(C)C)c1 (stereo not given)	0	0
O=C(NCCN1CCOCC1)C1CN(C(=O)c2ccccc2)CC12CCCCC2 (stereo not given)	0	0
Cc1ccc(N2CCC(NC(=O)Nc3ccc(F)cc3)C2=O)cc1 (stereo not given)	0	0
COc1ccc(C=C2Oc3c(ccc4c3CN(CCN3CCOCC3)CO4)C2=O)cc1OC	0	62
CCOc1ccc(S(=O)(=O)NCCC2CCN(C(=O)c3ccc(C)cc3)CC2)cc1	0	61.6
N#C/C(=C\c1ccc(O)c(O)c1)c1nc(-c2ccc3c(c2)OCO3)cs1	0	98
CC[C@H]1C(c2ccccc2)=NN(c2ccccc2)[C@@H]1CO	0	0
CCOc1ccc(CC(=O)N2CCC(Cc3nc4cccnc4n3C)C2)cc1 (stereo not given)	0	0
Cc1ccc2[nH]cc(CCNC(=O)CC3CCN(C(=O)C4CCCCC4)CC3)c2c1	0	86.4
CCc1ccccc1NC(=O)c1cc2c(CO)cnc(C)c2oc1=Nc1cc(OC)ccc1OC	0	0
CCc1onc(C)c1C1CCCN1C(=O)c1cc(C)no1 (stereo not given)	0	0
COc1ccc(NC(=O)N2CCn3cccc3C2Cc2ccccc2)cc1OC (stereo not given)	0	59.4
COc1cc(NC(=O)c2ccc([N+](=O)[O-])c(C)c2)cc(OC)c1	0	0
Cc1cccc(CN2C(=O)CCc3c(C)nc(-c4ccncc4)nc32)c1	0	0
COc1cccc(C2CC(c3ccc(I)cc3)Nc3ncnn32)c1OC (stereo not given)	0	0
C=C1CCN([C@H](C(=O)NCc2ccc(Cl)c(Cl)c2)C(C)C)S(=O)(=O)c2ccccc21	0	74
O=C(CN(c1cccc(C(F)(F)F)c1)S(=O)(=O)c1ccccc1)Nc1cccc(Cl)c1	0	86.0
CN1c2cc(C(=O)NCc3ccc(F)c(Cl)c3)ccc2C(=O)N2CCCCC21 (stereo not given)	0	56
Cc1nc2ccc(N(C)C)cc2s1	0	0
